In PubChem BioAssay AID1159580 (chemical genetic matrix, 2015):
“And” between values parts separate entries of the source, which are not always exact repeats. Identical values can stand only once. About 2,000 (36%) of roughly 5,500 compounds were called active. Inconclusive results (about 18%) are left out. Rule as the data show it: active = normalized growth mostly below about 0.91 (no sharp cut-off); inconclusive = no clear call, values can overlap the other calls; inactive = mostly above about 0.92. The list shows a part of the results. Where a SMILES comes first, the peptide text is derived from it.

Assay: chemical genetic growth profiling, strain panel (AID 1159580);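 also: tested at 20 µM; growth read once vehicle control cultures reached saturation at 30 °C; 1 = growth at the plate median or of vehicle wells; lower values mean less growth of the strain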
Settings: S. cerevisiae deletion strains, growth OD

Measured: normalized growth

CC(=O)N[C@@H](CC(=O)O)C(=O)N[C@@H](CCC(=O)O)C(=O)O (Ac-Asp-Glu-OH)
inactive: locus YAL013W, strain DEP1, stronger effect = lower value 0.996 | locus YAL021C, strain ccr4, stronger effect = lower value 1 | locus YAL026C, strain drs2, stronger effect = lower value 1.01 | locus YAL030W, strain snc1, stronger effect = lower value 1.01 | locus YBL061C, strain skt5, stronger effect = lower value 1 | locus YBR009C, strain hhf1, stronger effect = lower value 0.969 | locus YBR021W, strain FUR4, stronger effect = lower value 1.02 | locus YBR023C, strain chs3, stronger effect = lower value 1.01 | locus YBR171W, strain sec66, stronger effect = lower value 1 | locus YBR229C, strain ROT2, stronger effect = lower value 1.01 | locus YBR231C, strain swc5, stronger effect = lower value 0.997 | locus YBR279W, strain paf1, stronger effect = lower value 1 | locus YCL011C, strain gbp2, stronger effect = lower value 1 | locus YCL016C, strain dcc1, stronger effect = lower value 0.998 | locus YCL029C, strain bik1, stronger effect = lower value 0.989 | locus YCL061C, strain MRC1, stronger effect = lower value 1 | locus YCL069W, strain vba3, stronger effect = lower value 1 | locus YCR088W, strain abp1, stronger effect = lower value 1 | locus YDL005C, strain med2, stronger effect = lower value 1 | locus YDL035C, strain GPR1, stronger effect = lower value 1.01 | locus YDL040C, strain nat1, stronger effect = lower value 0.998 | locus YDL074C, strain BRE1, stronger effect = lower value 1.03 | locus YDL101C, strain DUN1, stronger effect = lower value 1.03 | locus YDL134C, strain PPH21, stronger effect = lower value 1.02 | locus YDL185W, strain tfp1, stronger effect = lower value 1 | locus YDL192W, strain arf1, stronger effect = lower value 0.996 | locus YDR001C, strain nth1, stronger effect = lower value 1 | locus YDR069C, strain doa4, stronger effect = lower value 1 | locus YDR101C, strain arx1, stronger effect = lower value 0.98 | locus YDR137W, strain rgp1, stronger effect = lower value 1.03 | locus YDR150W, strain NUM1, stronger effect = lower value 1.02 | locus YDR159W, strain sac3, stronger effect = lower value 0.983 | locus YDR162C, strain NBP2, stronger effect = lower value 1.02 | locus YDR195W, strain ref2 0.985 | locus YDR297W, strain sur2, stronger effect = lower value 0.996 | locus YDR318W, strain mcm21, stronger effect = lower value 0.981 | locus YDR334W, strain swr1, stronger effect = lower value 1.01 | locus YDR335W, strain msn5, stronger effect = lower value 1 | locus YDR388W, stronger effect = lower value 0.989 | locus YDR392W, strain spt3, stronger effect = lower value 0.898 | locus YDR502C, strain sam2, stronger effect = lower value 0.989 | locus YEL003W, strain gim4, stronger effect = lower value 1 | locus YEL037C, strain rad23, stronger effect = lower value 1.01 | locus YEL061C, strain CIN8 (second series), stronger effect = lower value 1 | locus YEL061C, strain CIN8, stronger effect = lower value 1.01 | locus YER015W, strain faa2, stronger effect = lower value 1 | locus YER016W, strain bim1, stronger effect = lower value 1 | locus YER110C, stronger effect = lower value 0.987 | locus YER111C, strain swi4, stronger effect = lower value 0.993 | locus YER155C, strain BEM2 (second series), stronger effect = lower value 1.01 | locus YER155C, strain BEM2, stronger effect = lower value 1.01 | locus YER167W, strain BCK2, stronger effect = lower value 1 | locus YFR010W, strain ubp6, stronger effect = lower value 1.01 | locus YGL078C, strain dbp3, stronger effect = lower value 0.993 | locus YGL086W, strain mad1, stronger effect = lower value 0.994 | locus YGL167C, strain pmr1, stronger effect = lower value 0.995 | locus YGL173C, strain kem1, stronger effect = lower value 1.01 | locus YGL227W, strain vid30, stronger effect = lower value 1 | locus YGL240W, strain doc1, stronger effect = lower value 0.987 | locus YGL248W, strain PDE1, stronger effect = lower value 1.02 | locus YGL253W, strain hxk2, stronger effect = lower value 1.02 | locus YGR078C, strain PAC10, stronger effect = lower value 1.01 | locus YGR135W, strain pre9, stronger effect = lower value 0.995 | locus YGR229C, strain SMI1, stronger effect = lower value 1.01 | locus YGR252W, strain gcn5, stronger effect = lower value 0.97 | locus YHR013C, strain ard1, stronger effect = lower value 0.977 | locus YHR027C, strain rpn1, stronger effect = lower value 1.01 | locus YHR030C, strain SLT2, stronger effect = lower value 1.01 and 0.999 | locus YHR079C, strain IRE1 (second series), stronger effect = lower value 0.992 | locus YHR079C, strain IRE1, stronger effect = lower value 0.99 | locus YHR094C, strain hxt1, stronger effect = lower value 0.985 | locus YHR129C, strain ARP1, stronger effect = lower value 1.01 | locus YHR142W, strain chs7, stronger effect = lower value 1.04 | locus YHR200W, strain rpn10, stronger effect = lower value 0.998 | locus YIL066C, strain RNR3, stronger effect = lower value 1.01 | locus YIL073C, strain SPO22, stronger effect = lower value 1 | locus YIL125W, strain kgd1, stronger effect = lower value 0.982 | locus YIR030C, strain dcg1, stronger effect = lower value 0.992 | locus YJL092W, strain hpr5, stronger effect = lower value 1.01 | locus YJL095W, strain BCK1 (second series), stronger effect = lower value 1 | locus YJL095W, strain BCK1, stronger effect = lower value 1.02 and 0.976 | locus YJL115W, strain asf1, stronger effect = lower value 0.999 | locus YJL129C, strain trk1, stronger effect = lower value 1.01 | locus YJL134W, strain LCB3, stronger effect = lower value 1.01 | locus YJL154C, strain vps35, stronger effect = lower value 1 | locus YJL164C, strain tpk1, stronger effect = lower value 1 | locus YJL166W, strain qcr8, stronger effect = lower value 1.01 | locus YJL168C, strain set2, stronger effect = lower value 0.99 | locus YJL187C, strain SWE1 (second series), stronger effect = lower value 1.01 | locus YJL187C, strain SWE1, stronger effect = lower value 1 | locus YJR043C, strain POL32, stronger effect = lower value 1.01 | locus YJR066W, strain TOR1, stronger effect = lower value 0.904
